Targets with a hit are over-represented here; the source holds about 7,900 in all. About 0.6% of all pairs of compound and target were hits. Unmarked numbers belong to inactive results.
What was measured:
Test in all cases: log2 fold change, soluble protein after heating vs DMSO (PISA); higher = thermal stabilisation; K562 cells, 10 uM, 30 min; active = over 0.2 and 3.5 SD of the protein, either way, in both replicates (recomputed)
IRAK-1-4 Inhibitor I = compound: C1COCCN1CCN2C3=CC=CC=C3N=C2NC(=O)C4=CC(=CC=C4)[N+](=O)[O-] [IRAK-1-4 Inhibitor I]
Method in brief: (§1)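 Soluble protein was defined as the supernatant after 21,000xg for 90 min. It came from K562 cells at 2×10^6 cells/mL given 10 μM compound for 30 min, heated in aliquots for 3 min across 48°C-58°C, pooled, and extracted in PBS with 0.5% NP-40 at 4°C, and was quantified by TMTpro 16plex LC-MS/MS with equalised channel sums. Thermal stability against control samples, from duplicates, is reported as log2 fold change.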

ibrutinib = compound: C=CC(=O)N1CCC[C@@H](n2nc(-c3ccc(Oc4ccccc4)cc3)c3c(N)ncnc32)C1 [ibrutinib]
Method in brief: as §1

[1] = compound: CC(=O)c1cnc2ccc(-c3cc(Cl)c(O)c(Cl)c3)nc2c1N[C@H]1CC[C@H](CN(C)C)CC1
Method in brief: as §1

ralimetinib = compound: CC(C)(C)Cn1c(N)nc2ccc(-c3[nH]c(C(C)(C)C)nc3-c3ccc(F)cc3)nc21 [ralimetinib]
Method in brief: as §1

[2] = compound: CC(C)(O)CC(=O)NCCn1ccc2ncnc(Nc3ccc(Oc4cccc(C(F)(F)F)c4)c(Cl)c3)c21
Method in brief: as §1

[3] = compound: CC(C)C1=C2N=C(C=C(N2N=C1)NCC3=CC=CC=C3)NCCCCCCN
Method in brief: as §1

[4] = compound: CC(C)C[C@@H](C=O)NC(=O)[C@H](CC(C)C)NC(=O)[C@H](CC(C)C)NC(=O)OCc1ccccc1
Method in brief: as §1

pinometostat = compound: CC(C)N(C[C@H]1O[C@@H](n2cnc3c(N)ncnc32)[C@H](O)[C@@H]1O)[C@H]1C[C@@H](CCc2nc3cc(C(C)(C)C)ccc3[nH]2)C1 [pinometostat]
Method in brief: as §1

[5] = compound: CC1=C(C(CC(=O)N1)C2=CC=C(C=C2)C(F)(F)F)C(=O)NC3=C(C=C4C(=C3)C=NN4)F
Method in brief: as §1

[6] = compound: CC1=C(C2=C(C=C1)C(=O)C3=CC=CC=C3N2CCCN)C
Method in brief: as §1

UniProt Q15257, sequence (Q15257 whole entry, looked up): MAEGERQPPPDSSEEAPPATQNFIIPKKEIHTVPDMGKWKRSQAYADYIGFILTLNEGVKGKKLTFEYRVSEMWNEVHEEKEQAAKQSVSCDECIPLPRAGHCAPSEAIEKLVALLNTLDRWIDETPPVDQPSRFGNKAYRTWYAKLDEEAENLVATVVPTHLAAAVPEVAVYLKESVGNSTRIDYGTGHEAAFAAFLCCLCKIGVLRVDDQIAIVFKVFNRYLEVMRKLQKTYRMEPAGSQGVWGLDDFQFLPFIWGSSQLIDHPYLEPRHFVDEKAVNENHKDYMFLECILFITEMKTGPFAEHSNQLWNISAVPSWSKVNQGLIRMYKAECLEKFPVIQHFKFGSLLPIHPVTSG
UniProt Q00577, sequence (Q00577 whole entry, looked up): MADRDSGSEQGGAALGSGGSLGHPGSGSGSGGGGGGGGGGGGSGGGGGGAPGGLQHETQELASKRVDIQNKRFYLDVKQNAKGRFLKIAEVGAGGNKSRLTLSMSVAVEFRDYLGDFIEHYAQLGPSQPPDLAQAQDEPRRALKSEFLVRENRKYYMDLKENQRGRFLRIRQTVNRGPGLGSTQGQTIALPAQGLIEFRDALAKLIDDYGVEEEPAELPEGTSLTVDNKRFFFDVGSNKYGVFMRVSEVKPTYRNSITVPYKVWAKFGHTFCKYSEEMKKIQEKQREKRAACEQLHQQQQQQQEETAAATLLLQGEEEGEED
UniProt P19174, sequence (P19174 whole entry, looked up): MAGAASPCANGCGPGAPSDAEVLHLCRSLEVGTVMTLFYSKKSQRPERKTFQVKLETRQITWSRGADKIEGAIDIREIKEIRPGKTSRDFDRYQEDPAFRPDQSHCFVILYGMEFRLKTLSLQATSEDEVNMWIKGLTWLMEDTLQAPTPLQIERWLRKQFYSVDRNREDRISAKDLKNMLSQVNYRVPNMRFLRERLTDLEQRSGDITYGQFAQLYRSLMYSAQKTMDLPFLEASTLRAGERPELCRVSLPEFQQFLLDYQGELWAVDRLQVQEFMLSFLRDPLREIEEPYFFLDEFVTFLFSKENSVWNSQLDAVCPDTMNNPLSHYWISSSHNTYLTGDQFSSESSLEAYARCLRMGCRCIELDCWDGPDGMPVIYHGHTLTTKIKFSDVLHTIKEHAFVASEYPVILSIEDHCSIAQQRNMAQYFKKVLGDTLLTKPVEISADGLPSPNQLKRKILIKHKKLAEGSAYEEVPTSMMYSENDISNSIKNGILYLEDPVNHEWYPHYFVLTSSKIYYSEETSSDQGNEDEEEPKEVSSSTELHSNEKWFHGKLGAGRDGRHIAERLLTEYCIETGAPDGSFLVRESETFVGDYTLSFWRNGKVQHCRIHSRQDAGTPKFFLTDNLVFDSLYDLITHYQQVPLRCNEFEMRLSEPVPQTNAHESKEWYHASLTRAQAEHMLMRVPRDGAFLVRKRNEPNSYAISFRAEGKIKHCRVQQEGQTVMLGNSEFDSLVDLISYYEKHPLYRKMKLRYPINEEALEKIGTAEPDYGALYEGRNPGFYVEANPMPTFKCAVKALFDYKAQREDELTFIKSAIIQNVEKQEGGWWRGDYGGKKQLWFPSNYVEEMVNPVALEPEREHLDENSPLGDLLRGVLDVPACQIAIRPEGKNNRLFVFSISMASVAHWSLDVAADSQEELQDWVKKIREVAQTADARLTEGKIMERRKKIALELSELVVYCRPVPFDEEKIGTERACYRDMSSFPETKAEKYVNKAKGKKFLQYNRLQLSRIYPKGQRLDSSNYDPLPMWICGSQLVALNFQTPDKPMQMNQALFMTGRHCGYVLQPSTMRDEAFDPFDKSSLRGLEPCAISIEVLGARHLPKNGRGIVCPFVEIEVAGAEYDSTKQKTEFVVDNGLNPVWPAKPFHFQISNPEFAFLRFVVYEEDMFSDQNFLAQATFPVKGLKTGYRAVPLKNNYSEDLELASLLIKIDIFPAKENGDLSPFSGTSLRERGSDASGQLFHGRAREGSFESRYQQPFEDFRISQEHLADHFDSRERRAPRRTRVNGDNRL
UniProt P49585, sequence (P49585 whole entry, looked up): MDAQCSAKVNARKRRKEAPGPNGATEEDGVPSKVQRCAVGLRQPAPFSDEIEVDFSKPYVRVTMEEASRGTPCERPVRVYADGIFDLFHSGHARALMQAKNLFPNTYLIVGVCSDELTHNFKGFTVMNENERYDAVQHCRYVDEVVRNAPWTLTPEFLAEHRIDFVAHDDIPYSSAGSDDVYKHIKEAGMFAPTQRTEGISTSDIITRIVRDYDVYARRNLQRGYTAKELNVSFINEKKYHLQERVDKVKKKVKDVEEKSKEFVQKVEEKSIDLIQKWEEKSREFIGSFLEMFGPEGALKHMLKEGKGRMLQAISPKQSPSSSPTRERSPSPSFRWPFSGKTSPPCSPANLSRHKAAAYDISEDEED
UniProt O00628, sequence (O00628 whole entry, looked up): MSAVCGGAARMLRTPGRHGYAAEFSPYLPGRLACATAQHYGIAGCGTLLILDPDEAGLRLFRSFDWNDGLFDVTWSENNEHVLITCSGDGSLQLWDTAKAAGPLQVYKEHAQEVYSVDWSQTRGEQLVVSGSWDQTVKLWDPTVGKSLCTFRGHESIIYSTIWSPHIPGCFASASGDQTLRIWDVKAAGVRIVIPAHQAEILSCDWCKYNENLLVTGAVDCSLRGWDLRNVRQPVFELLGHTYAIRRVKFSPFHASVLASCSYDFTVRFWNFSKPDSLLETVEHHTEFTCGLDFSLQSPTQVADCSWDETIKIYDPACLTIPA
UniProt Q9P2B2, sequence (Q9P2B2 whole entry, looked up): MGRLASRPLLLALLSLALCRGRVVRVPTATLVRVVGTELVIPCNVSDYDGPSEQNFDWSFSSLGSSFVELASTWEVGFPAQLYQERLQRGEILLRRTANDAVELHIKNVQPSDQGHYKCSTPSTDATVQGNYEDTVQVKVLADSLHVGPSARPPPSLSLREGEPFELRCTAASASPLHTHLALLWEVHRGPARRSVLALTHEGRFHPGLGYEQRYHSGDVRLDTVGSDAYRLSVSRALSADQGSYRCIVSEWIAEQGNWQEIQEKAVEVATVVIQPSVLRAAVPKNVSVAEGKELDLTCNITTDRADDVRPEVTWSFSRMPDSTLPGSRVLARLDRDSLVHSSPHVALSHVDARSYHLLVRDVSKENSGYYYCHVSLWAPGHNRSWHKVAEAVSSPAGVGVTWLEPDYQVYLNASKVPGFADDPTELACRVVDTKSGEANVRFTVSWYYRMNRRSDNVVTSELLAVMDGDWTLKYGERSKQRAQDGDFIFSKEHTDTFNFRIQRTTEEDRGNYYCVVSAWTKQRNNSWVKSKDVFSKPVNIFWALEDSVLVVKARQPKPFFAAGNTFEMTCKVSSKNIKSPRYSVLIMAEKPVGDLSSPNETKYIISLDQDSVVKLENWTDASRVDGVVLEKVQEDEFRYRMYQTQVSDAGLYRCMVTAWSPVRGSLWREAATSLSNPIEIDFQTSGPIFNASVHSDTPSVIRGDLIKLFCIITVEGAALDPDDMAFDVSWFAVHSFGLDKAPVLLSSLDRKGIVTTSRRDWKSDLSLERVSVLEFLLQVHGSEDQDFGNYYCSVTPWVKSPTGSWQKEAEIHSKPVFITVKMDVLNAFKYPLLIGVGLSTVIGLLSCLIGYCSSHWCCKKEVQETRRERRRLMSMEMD
UniProt Q8TBX8, sequence (Q8TBX8 whole entry, looked up): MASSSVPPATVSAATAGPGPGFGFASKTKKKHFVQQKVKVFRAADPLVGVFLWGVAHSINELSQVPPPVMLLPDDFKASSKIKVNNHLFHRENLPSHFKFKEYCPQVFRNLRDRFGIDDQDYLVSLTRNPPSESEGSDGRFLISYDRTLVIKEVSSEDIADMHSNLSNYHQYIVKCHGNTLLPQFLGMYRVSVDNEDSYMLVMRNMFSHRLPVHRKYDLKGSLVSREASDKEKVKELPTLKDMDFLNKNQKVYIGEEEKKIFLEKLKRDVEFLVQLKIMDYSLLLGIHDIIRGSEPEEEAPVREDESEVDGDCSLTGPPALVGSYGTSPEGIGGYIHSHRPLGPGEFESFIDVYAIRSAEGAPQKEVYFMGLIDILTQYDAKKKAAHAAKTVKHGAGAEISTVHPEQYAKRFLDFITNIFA
UniProt P25788, sequence (P25788 whole entry, looked up): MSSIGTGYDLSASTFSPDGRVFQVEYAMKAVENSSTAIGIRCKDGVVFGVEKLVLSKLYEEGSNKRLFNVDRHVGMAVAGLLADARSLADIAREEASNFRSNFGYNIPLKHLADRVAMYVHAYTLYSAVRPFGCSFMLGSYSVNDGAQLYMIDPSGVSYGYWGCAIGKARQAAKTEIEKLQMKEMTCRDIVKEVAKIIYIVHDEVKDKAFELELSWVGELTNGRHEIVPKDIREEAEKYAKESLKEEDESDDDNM
UniProt O60925, sequence (O60925 whole entry, looked up): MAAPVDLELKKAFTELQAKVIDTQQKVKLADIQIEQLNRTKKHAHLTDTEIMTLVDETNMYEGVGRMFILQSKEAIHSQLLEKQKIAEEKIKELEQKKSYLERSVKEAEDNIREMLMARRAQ
UniProt Q9BRX2, sequence (Q9BRX2 whole entry, looked up): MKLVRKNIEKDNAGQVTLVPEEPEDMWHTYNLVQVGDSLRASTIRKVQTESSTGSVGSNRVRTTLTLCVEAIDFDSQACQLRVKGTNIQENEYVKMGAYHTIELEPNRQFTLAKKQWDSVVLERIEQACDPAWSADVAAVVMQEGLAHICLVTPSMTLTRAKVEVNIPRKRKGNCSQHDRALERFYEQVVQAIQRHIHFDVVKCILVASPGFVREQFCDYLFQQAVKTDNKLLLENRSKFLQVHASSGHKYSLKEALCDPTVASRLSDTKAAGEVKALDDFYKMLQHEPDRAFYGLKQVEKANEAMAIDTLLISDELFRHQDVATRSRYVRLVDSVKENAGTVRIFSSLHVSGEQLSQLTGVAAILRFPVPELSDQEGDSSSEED
UniProt Q7RTV0, sequence (Q7RTV0 whole entry, looked up): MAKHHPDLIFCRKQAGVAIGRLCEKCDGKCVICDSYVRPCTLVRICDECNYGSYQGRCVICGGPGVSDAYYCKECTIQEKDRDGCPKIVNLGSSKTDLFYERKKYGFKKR

Target	log2 fold change (IRAK-1-4 Inhibitor I)	log2 fold change (ibrutinib)	log2 fold change [1]	log2 fold change (ralimetinib)	log2 fold change [2]	log2 fold change [3]	log2 fold change [4]	log2 fold change (pinometostat)	log2 fold change [5]	log2 fold change [6]
PHF5A (UniProt Q7RTV0)	0.02	0.001	0.008	0	0.088	0.242 (active)	-0.073	-0.073	0.011	0.109
PMM1 (UniProt Q92871)	-0.06	0.039	-0.011	-0.024	0.014	0.187	0.019	-0.037	0.02	0.049
PRKAB2 (UniProt O43741)	0.003	0.054	-0.115	0.223	-0.117	-0.028	-0.175	-0.065	0.032	-0.053
PTPA (UniProt Q15257)	0.016	-0.027	-0.003	-0.02	-0.022	-0.01	-0.028	-0.044	0.016	-0.011
PLD3 (UniProt Q8IV08)	0.022	-0.031	-0.042	-0.039	-0.022	-0.079	0.05	-0.005	0.003	-0.023
PRPSAP2 (UniProt O60256)	0.02	0.008	0.074	-0.013	0.003	0.035	-0.017	-0.003	0.033	0.063
PIP4K2C (UniProt Q8TBX8)	0.607	0.064	1.48 (active)	-0.019	-0.14	0.095	0.003	-0.006	-0.106	0.018
PGGHG (UniProt Q32M88)	0.018	0.045	-0.013	0.136	0.05	0.044	0.008	-0.054	-0.124	-0.027
PRKAR2A (UniProt P13861)	0.006	0.013	-0.696 (active)	0.047	-0.036	-0.002	-0.023	0.074	-0.06	0.058
PFDN1 (UniProt O60925)	-0.187	-0.119	-0.002	-0.141	-0.031	0.062	-0.13	-0.175	-0.021	0.254
POLR2A (UniProt P24928)	-0.029	0.054	0.342 (active)	0.011	-0.065	0.19	0.005	-0.004	-0.046	0.033
PELO (UniProt Q9BRX2)	-0.073	0.071	-0.106	0.122	-0.128	-0.361 (active)	0.058	0.201	0.019	0.088
PRIM2 (UniProt P49643)	-0.043	-0.04	-0.065	-0.058	-0.265	-0.213	0.074	0.005	0	0.059
PSPC1 (UniProt Q8WXF1)	-0.097	0.002	-0.201	-0.012	-0.024	-0.18	0.048	-0.02	-0.042	0.15
PBK (UniProt Q96KB5)	-0.142	-0.059	0	0.111	-0.144	-0.286	0.06	0.071	-0.011	-0.08
PIR (UniProt O00625)	-0.016	0.019	0.016	-0.056	0.073	0.011	-0.042	-0.01	0.015	0.037
PSMD7 (UniProt P51665)	0.055	-0.006	0.028	0.01	0.057	0.019	-0.216 (active)	0.066	0.034	-0.029
PLCG1 isoform 2 (UniProt P19174)	-0.079	0.03	0.041	-0.042	-0.362 (active)	-0.23	0.007	0.069	0.023	-0.027
PIP4K2B (UniProt P78356)	0.254	0.01	0.856 (active)	0.005	-0.149	0.033	-0.034	-0.014	-0.11	0.065
PTGFRN (UniProt Q9P2B2)	0.009	0.06	-0.111	-0.029	-0.026	0.222 (active)	0.07	0.002	0.006	0.028
PTDSS1 (UniProt P48651)	-0.146	0.118	0.021	0.029	-0.023	-0.585 (active)	0.061	0.212	0.093	0.035
PSMA3 (UniProt P25788)	-0.027	-0.013	0.008	0.037	0.071	0.102	-0.065	-0.033	-0.02	-0.014
PCYT1A (UniProt P49585)	0.081	-0.032	-0.007	-0.072	-0.019	-0.163	0.084	-0.005	0.116	-0.137
PEX7 (UniProt O00628)	0.03	-0.092	-0.106	-0.064	-0.057	-0.006	0.003	-0.034	0.025	0.033
PPOX (UniProt P50336)	0.095	0.136	-0.151	0.077	0.187	-0.217	-0.008	-0.039	-0.095	-0.009
PPP2R5C isoform 4 (UniProt Q13362)	0.027	-0.051	0.019	-0.15	-0.07	-0.02	0.034	0.043	0.016	-0.032
PEX16 isoform 2 (UniProt Q9Y5Y5)	-0.068	-0.059	-0.025	-0.104	-0.067	-0.407 (active)	0.033	-0.052	0.03	0.136
PRPF3 (UniProt O43395)	-0.018	-0.038	-0.179	-0.008	-0.055	-0.205	-0.001	0	0	-0.2
PTK2B (UniProt Q14289)	-0.095	-0.257	-0.018	0.178	-0.026	-0.244	0.052	0.004	-0.014	0.061
PURA (UniProt Q00577)	-0.151	0.096	0.169	0.064	0.276	0.129	0.079	0.087	-0.005	-0.792 (active)

Reference: the supplement of paper PMC10849652
